# The campaign covered roughly 39,000 compounds. About 1,500 (3.8%) were called active. The full list was thinned out, with actives kept by preference.
# Tested on: HSkMC (human skeletal muscle cells)
# Test: cytotoxicity call (relative viability < 0.9)
# Settings: 10 µM
row,SMILES,cytotoxicity call
1,C[C@@H]1CN([C@H](C)CO)C(=O)c2cc(NC(=O)c3ccncc3)ccc2O[C@H]1CN(C)Cc1ccc(Oc2ccccc2)cc1,inactive
2,Cc1ccc(S(=O)(=O)N(C)C[C@@H]2Oc3c(NC(=O)c4ccncc4)cccc3C(=O)N([C@H](C)CO)C[C@@H]2C)cc1,inactive
3,C[C@H](CO)N1C[C@H](C)[C@@H](CN(C)C(=O)Nc2ccc(C(F)(F)F)cc2)Oc2c(NC(=O)Nc3ccc(C(F)(F)F)cc3)cccc2C1=O,active
4,C[C@H](CO)N1C[C@H](C)[C@@H](CN(C)S(=O)(=O)c2cccs2)Oc2ccc(NS(C)(=O)=O)cc2C1=O,inactive
5,COc1ccncc1-c1ccccc1CN(C(=O)c1ccc(-c2ccc(C#N)cc2)o1)c1ccc(N2CCNCC2)cc1,active
6,C[C@H](CO)N1C[C@H](C)[C@H](CN(C)Cc2ccc(C(F)(F)F)cc2)OCCCC[C@H](C)Oc2ccc(NC(=O)Nc3ccccc3)cc2C1=O,inactive
7,C[C@@H]1CN([C@H](C)CO)C(=O)c2cc(NC(=O)CCN3CCOCC3)ccc2O[C@@H]1CN(C)CC1CC1,inactive
8,Cc1noc(C)c1S(=O)(=O)Nc1cccc2c1O[C@@H](CN(C)CC1CC1)[C@@H](C)CN([C@@H](C)CO)C2=O,inactive
9,Cn1cnc(S(=O)(=O)N[C@H]2CC[C@@H](CC(=O)N3CCN(c4ccccc4)CC3)O[C@H]2CO)c1,inactive
10,Cc1cc(C(=O)Nc2cccc3c2O[C@@H](CN(C)S(=O)(=O)c2cn(C)cn2)[C@H](C)CN([C@H](C)CO)C3=O)n(C)n1,inactive
11,COc1ccc(S(=O)(=O)Nc2ccc3c(c2)C(=O)N([C@@H](C)CO)C[C@@H](C)[C@H](CN(C)S(C)(=O)=O)O3)cc1,inactive
12,O=C(C[C@@H]1CC=CC[C@H](NC(=O)OCC2c3ccccc3-c3ccccc32)C(=O)O[C@H](c2ccccc2)CNC1=O)N[C@@H](CO)Cc1ccccc1,active
13,C[C@@H]1CN([C@@H](C)CO)C(=O)Cc2cc(NC(=O)CCN3CCOCC3)ccc2O[C@H]1CN(C)C(=O)NC1CCCCC1,inactive
14,C[C@H](CO)N1C[C@H](C)[C@H](CN(C)Cc2ccc(C(F)(F)F)cc2)OCc2ccccc2-c2c(n(C)c3ccccc23)C1=O,inactive
15,C[C@H](CO)N1C[C@H](C)[C@H](CN(C)Cc2ccc(Cl)c(Cl)c2)Oc2ccc(NC(=O)Cn3cnnn3)cc2C1=O,inactive
16,C[C@@H]1CN([C@H](C)CO)C(=O)c2cc(NC(=O)Cn3cnnn3)ccc2O[C@@H]1CN(C)S(C)(=O)=O,inactive
17,C[C@H]1CN([C@@H](C)CO)C(=O)c2cccc(NC(=O)Nc3ccccc3)c2O[C@H]1CN(C)Cc1ccc(Cl)c(Cl)c1,inactive
18,C[C@H](CO)N1C[C@H](C)[C@@H](CN(C)C(=O)Nc2ccc(C(F)(F)F)cc2)Oc2c(NC(=O)Nc3cccc4ccccc34)cccc2C1=O,active
19,Cc1ccc(S(=O)(=O)Nc2ccc3c(c2)C(=O)N([C@@H](C)CO)C[C@@H](C)[C@H](CN(C)Cc2ccc(Cl)c(Cl)c2)OCCCC[C@@H](C)O3)cc1,inactive
20,NC(=O)c1cn([C@@H]2O[C@H](CO)[C@@H](O)[C@H]2O)c2ncnc(N)c2c1=O,active
21,COc1ccc(CN(C)C[C@@H]2OCCCC[C@H](C)Oc3ccc(NS(=O)(=O)c4ccc(F)cc4)cc3C(=O)N([C@@H](C)CO)C[C@@H]2C)cc1,inactive
22,C[C@@H]1CN([C@@H](C)CO)C(=O)c2cc(NC(=O)C3CC3)ccc2O[C@H]1CN(C)S(=O)(=O)c1ccc(F)cc1,inactive

row,SMILES,cytotoxicity call
1,COc1ccc(NC(=O)N(C)C[C@H]2Oc3c(NS(C)(=O)=O)cccc3C(=O)N([C@H](C)CO)C[C@@H]2C)cc1,inactive
2,C[C@H]1CCCCO[C@H](CN(C)C(=O)Nc2cccc3ccccc23)[C@@H](C)CN([C@@H](C)CO)C(=O)c2cc(NS(=O)(=O)c3ccc(Cl)cc3)ccc2O1,inactive
3,COc1ccccc1C#Cc1ccc2c(c1)O[C@@H](CN(C)Cc1ccncc1)[C@@H](C)CN([C@H](C)CO)S2(=O)=O,inactive
4,COc1ccc(CN(C)C[C@H]2Oc3c(NC(=O)Nc4ccc(C(F)(F)F)cc4)cccc3C(=O)N([C@H](C)CO)C[C@H]2C)cc1,inactive
5,C[C@H]1CCCCO[C@H](CN(C)Cc2ccc(Cl)c(Cl)c2)[C@@H](C)CN([C@@H](C)CO)C(=O)c2cc(NS(=O)(=O)c3ccc(F)cc3)ccc2O1,active
6,Cc1ccc(S(=O)(=O)N2C[C@H](O)COC[C@H]3O[C@@H](CC(=O)N[C@@H]4CCN(Cc5ccccc5)C4)CC[C@@H]32)cc1,inactive
7,C[C@H](CO)N1C[C@H](C)[C@H](CN(C)Cc2ccc(Oc3ccccc3)cc2)Oc2c(NC(=O)Nc3ccc(C(F)(F)F)cc3)cccc2C1=O,active
8,CC[C@@H]1COCCC(=O)N1,inactive
9,C=CC1=C(C)c2cc3[nH]c(cc4nc(cc5[nH]c(cc1n2)c(C)c5CCC(=O)O)C(CCC(=O)O)=C4C)c(C)c3C=C,inactive
10,O=C(CCCCCNC(=O)OCCCOc1ccc(C2=N[C@]3(Cc4ccccc4)C(=O)N(Cc4ccccc4)Cc4ccccc4[C@@H]3O2)cc1)NO,inactive
11,Cc1noc(C)c1NC(=O)Nc1ccc2c(c1)C(=O)N([C@@H](C)CO)C[C@@H](C)[C@H](CN(C)Cc1ccc(Cl)c(Cl)c1)OCCCC[C@H](C)O2,inactive
12,COc1ccc(NC(=O)Nc2cccc3c2O[C@H](CN(C)Cc2ccc(-c4ccccc4)cc2)[C@H](C)CN([C@H](C)CO)C3=O)cc1,active
13,C[C@H]1CCCCO[C@@H](CN(C)Cc2ccc(C(F)(F)F)cc2)[C@@H](C)CN([C@@H](C)CO)C(=O)c2cc(NC(=O)Nc3ccc4c(c3)OCO4)ccc2O1,inactive
14,CC(=O)N1[C@H](CNC(=O)CN2CCOCC2)[C@@H](c2ccccc2)[C@@H]1CO,inactive
15,C[C@@H]1CN([C@@H](C)CO)C(=O)c2cc(NC(=O)Nc3ccc(C(F)(F)F)cc3)ccc2O[C@@H](C)CCCCO[C@H]1CN(C)Cc1ccccc1,active
16,C[C@@H]1CN([C@H](C)CO)C(=O)c2cccc(NC(=O)Nc3ccc(C(F)(F)F)cc3)c2O[C@H]1CN(C)Cc1ccc(-c2ccccc2)cc1,inactive
17,C[C@@H]1CN([C@H](C)CO)C(=O)c2cccc(NC(=O)Nc3ccc4c(c3)OCO4)c2O[C@H]1CN(C)Cc1ccc(Oc2ccccc2)cc1,active
18,CS(=O)(=O)N1C[C@H]2COC[C@@]2(C(=O)NCc2ccccn2)C1,inactive
19,C[C@@H]1CN([C@H](C)CO)C(=O)Cc2cc(NC(=O)Cc3cn(C)c4ccccc34)ccc2O[C@H]1CN(C)Cc1ccc(C(F)(F)F)cc1,inactive
20,C[C@H](CO)N1C[C@H](C)[C@H](CN(C)Cc2ccc(C(F)(F)F)cc2)Oc2c(NC(=O)c3ccc(-c4nccs4)cc3)cccc2C1=O,inactive
21,C[C@@H]1CN([C@@H](C)CO)C(=O)Cc2cc(NS(=O)(=O)c3cccs3)ccc2O[C@@H]1CN(C)Cc1ccc(Cl)c(Cl)c1,inactive
22,C/C=C/[C@@H](CCn1cc(CCO[Si](C(C)C)(C(C)C)C(C)C)nn1)[Si](C)(C)c1ccc(OC)cc1,inactive

row,SMILES,cytotoxicity call
1,CCc1c(Cl)c(O)c(Cl)c(O)c1C(=O)O[C@H]1[C@H](O)[C@H](OC)[C@H](OC/C2=C\C=C\C[C@H](O)/C(C)=C/[C@H](CC)[C@@H](O[C@@H]3OC(C)(C)[C@@H](OC(=O)C(C)C)[C@H](O)[C@@H]3O)/C(C)=C/C(C)=C/C[C@@H]([C@@H](C)O)OC2=O)O[C@@H]1C,active
2,COc1ccc(NC(=O)Nc2cccc3c2O[C@@H](CN(C)Cc2ccc(Oc4ccccc4)cc2)[C@H](C)CN([C@H](C)CO)C3=O)cc1,inactive
3,C=C1C=[N+]([O-])N(c2ccc(C(=O)O)cc2)N1,inactive
4,C[C@@H]1CN([C@H](C)CO)C(=O)c2cc(NC(=O)Nc3ccc(F)cc3)ccc2O[C@H]1CN(C)Cc1ccc(-c2ccccc2)cc1,active
5,COc1ccc2c3c([nH]c2c1)[C@H](CO)N(CC1CCCCC1)C[C@]13CCN(CC1)C(=O)Nc1cccc(c1)F,inactive
6,CCCNC(=O)N(C)C[C@@H]1Oc2cc(C#Cc3cccc(F)c3)ccc2S(=O)(=O)N([C@H](C)CO)C[C@@H]1C,inactive
7,Oc1c(Cl)cc(Cl)c(Cl)c1Cc1c(O)c(Cl)cc(Cl)c1Cl,active
8,COc1ccc(S(=O)(=O)Nc2cccc3c2O[C@H](CN(C)S(=O)(=O)c2ccc(C)cc2)[C@@H](C)CN([C@H](C)CO)C3=O)cc1,inactive
9,C[C@H]1CN([C@@H](C)CO)C(=O)Cc2cc(NC(=O)C3CCCCC3)ccc2O[C@H]1CN(C)Cc1ccc(Cl)c(Cl)c1,inactive
10,COc1ccc(-n2nc(CCC(=O)N(C)O)cc2-c2ccc(Cl)cc2)cc1,inactive
11,COc1ccc([Si](C)(C)[C@@H]2[C@@H](CCO)O[C@]3(C(=O)N(Cc4ccc(N5C(=O)c6ccccc6Oc6ccccc65)cc4)c4ccccc43)[C@H]2C)cc1,inactive
12,CC(C)(C)[S@@](=O)N1Cc2cc(C(=O)N[C@H]3CCN(Cc4ccccc4)C3)nc(-c3cccc(-c4ccncc4)c3)c2[C@H]1CCO,inactive
13,O=C(CCCCC(=O)N/N=C/[C@H](O)[C@@H](O)[C@H](O[C@@H]1O[C@H](CO)[C@H](O)[C@H](O)[C@H]1O)[C@H](O)CO)NO,inactive
14,COc1cccc(S(=O)(=O)Nc2ccc3c(c2)[C@@H]2C[C@H](CC(=O)NCC(F)(F)F)O[C@H](CO)[C@@H]2O3)c1,inactive
15,CCOC(=O)c1c(CN2CCN(Cc3ccccc3)CC2)n(-c2ccccc2)c2cc(Br)c(OC)cc12,inactive
16,C[C@H]1CN([C@@H](C)CO)C(=O)c2cc(NC(=O)Nc3ccc4c(c3)OCO4)ccc2O[C@@H]1CN(C)Cc1ccc(C(F)(F)F)cc1,inactive
17,CNC(=O)C[C@@H]1CC[C@@H]2[C@H](COC[C@H](O)CN2C(=O)Nc2cccc(OC)c2)O1,inactive
18,CC(C)(C)OC(=O)C[C@@H]1CC=CC[C@@H](CC(=O)N[C@@H](CO)Cc2ccccc2)C(=O)N[C@@H](C(C)(C)C)COC1=O,inactive
19,COc1ccc2c3c(n(c2c1)C)[C@@H](CO)N(C[C@]13CCN(CC1)C(=O)c1ccccc1)C(=O)Nc1ccccc1F,inactive
20,COc1ccc(S(=O)(=O)Nc2ccc3c(c2)C(=O)N([C@H](C)CO)C[C@H](C)[C@H](CN(C)Cc2ccc(Cl)c(Cl)c2)OCCCC[C@@H](C)O3)cc1,inactive
21,C[C@H](CO)N1C[C@H](C)[C@@H](CN(C)S(=O)(=O)c2ccc(Oc3ccccc3)cc2)OCc2cnnn2CCCC1=O,inactive
